# Source: PubChem BioAssay AID1159580 (chemical genetic matrix, 2015)
# “And” between values parts separate entries of the source, which are not always exact repeats. Identical values can stand only once. About 2,000 (36%) of roughly 5,500 compounds were called active. Roughly 18% stayed inconclusive and do not appear here. Cut-off read from the data, not from the text of the source: active = normalized growth mostly below about 0.91 (no sharp cut-off); inconclusive = no clear call, values can overlap the other calls; inactive = mostly above about 0.92. The list shows a part of the results.
# Assay: chemical genetic growth profiling, strain panel (AID 1159580);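 note: tested at 20 µM; growth read once vehicle control cultures reached saturation at 30 °C; 1 = growth at the plate median or of vehicle wells; lower values mean less growth of the strain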
# Conditions: S. cerevisiae deletion strains, growth OD
structure (smiles),measurement,setting,value
CC1=CC(=O)C(C(C)C)=CC1=O,normalized growth,"locus YAL013W, strain DEP1, stronger effect = lower value",0.784 (active)
same,normalized growth,"locus YAL021C, strain ccr4, stronger effect = lower value",0.91 (inactive)
same,normalized growth,"locus YAL026C, strain drs2, stronger effect = lower value",0.711 (active)
same,normalized growth,"locus YAL030W, strain snc1, stronger effect = lower value",0.914 (active)
same,normalized growth,"locus YBL061C, strain skt5, stronger effect = lower value",0.992 (inactive)
same,normalized growth,"locus YBR009C, strain hhf1, stronger effect = lower value",0.488 (active)
same,normalized growth,"locus YBR021W, strain FUR4, stronger effect = lower value",0.827 (active)
same,normalized growth,"locus YBR023C, strain chs3, stronger effect = lower value",0.997 (inactive)
same,normalized growth,"locus YBR171W, strain sec66, stronger effect = lower value",0.996 (inactive)
same,normalized growth,"locus YBR229C, strain ROT2, stronger effect = lower value",0.984 (inactive)
same,normalized growth,"locus YBR231C, strain swc5, stronger effect = lower value",0.956 (inactive)
same,normalized growth,"locus YBR279W, strain paf1, stronger effect = lower value",0.98 (inactive)
same,normalized growth,"locus YCL011C, strain gbp2, stronger effect = lower value",0.375 (active)
same,normalized growth,"locus YCL016C, strain dcc1, stronger effect = lower value",0.984 (inactive)
same,normalized growth,"locus YCL029C, strain bik1, stronger effect = lower value",0.926 (inactive)
same,normalized growth,"locus YCL061C, strain MRC1, stronger effect = lower value",0.966 (inactive)
same,normalized growth,"locus YCL069W, strain vba3, stronger effect = lower value",0.993 (inactive)
same,normalized growth,"locus YCR088W, strain abp1, stronger effect = lower value",0.777 (active)
same,normalized growth,"locus YDL005C, strain med2, stronger effect = lower value",0.974 (inactive)
same,normalized growth,"locus YDL035C, strain GPR1, stronger effect = lower value",0.859 (inactive)
same,normalized growth,"locus YDL040C, strain nat1, stronger effect = lower value",0.996 (inactive)
same,normalized growth,"locus YDL074C, strain BRE1, stronger effect = lower value",0.797 (inactive)
same,normalized growth,"locus YDL101C, strain DUN1, stronger effect = lower value",0.954 (inactive)
same,normalized growth,"locus YDL185W, strain tfp1, stronger effect = lower value",0.935 (inactive)
same,normalized growth,"locus YDL192W, strain arf1, stronger effect = lower value",0.776 (active)
same,normalized growth,"locus YDR001C, strain nth1, stronger effect = lower value",1 (inactive)
same,normalized growth,"locus YDR069C, strain doa4, stronger effect = lower value",0.988 (inactive)
same,normalized growth,"locus YDR101C, strain arx1, stronger effect = lower value",0.87 (active)
same,normalized growth,"locus YDR137W, strain rgp1, stronger effect = lower value",0.665 (active)
same,normalized growth,"locus YDR159W, strain sac3, stronger effect = lower value",0.773 (active)
same,normalized growth,"locus YDR162C, strain NBP2, stronger effect = lower value",0.858 (inactive)
same,normalized growth,"locus YDR195W, strain ref2",1.03 (inactive)
same,normalized growth,"locus YDR297W, strain sur2, stronger effect = lower value",0.989 (inactive)
same,normalized growth,"locus YDR318W, strain mcm21, stronger effect = lower value",0.878 (active)
same,normalized growth,"locus YDR335W, strain msn5, stronger effect = lower value",0.998 (inactive)
same,normalized growth,"locus YDR388W, stronger effect = lower value",0.925 (active)
same,normalized growth,"locus YDR392W, strain spt3, stronger effect = lower value",0.455 (active)
same,normalized growth,"locus YDR502C, strain sam2, stronger effect = lower value",0.857 (active)
same,normalized growth,"locus YEL003W, strain gim4, stronger effect = lower value",0.416 (active)
same,normalized growth,"locus YEL037C, strain rad23, stronger effect = lower value",0.996 (inactive)
same,normalized growth,"locus YEL061C, strain CIN8 (second series), stronger effect = lower value",0.917 (inactive)
same,normalized growth,"locus YER015W, strain faa2, stronger effect = lower value",0.989 (inactive)
same,normalized growth,"locus YER016W, strain bim1, stronger effect = lower value",1.01 (inactive)
same,normalized growth,"locus YER110C, stronger effect = lower value",0.922 (inactive)
same,normalized growth,"locus YER111C, strain swi4, stronger effect = lower value",0.994 (inactive)
same,normalized growth,"locus YER155C, strain BEM2 (second series), stronger effect = lower value",0.425 (active)
same,normalized growth,"locus YER155C, strain BEM2, stronger effect = lower value",0.871 (active)
same,normalized growth,"locus YER167W, strain BCK2, stronger effect = lower value",0.897 (active)
same,normalized growth,"locus YFR010W, strain ubp6, stronger effect = lower value",0.93 (inactive)
same,normalized growth,"locus YGL078C, strain dbp3, stronger effect = lower value",0.932 (inactive)
same,normalized growth,"locus YGL086W, strain mad1, stronger effect = lower value",0.846 (active)
same,normalized growth,"locus YGL167C, strain pmr1, stronger effect = lower value",0.996 (inactive)
same,normalized growth,"locus YGL173C, strain kem1, stronger effect = lower value",0.947 (inactive)
same,normalized growth,"locus YGL227W, strain vid30, stronger effect = lower value",0.217 (active)
same,normalized growth,"locus YGL240W, strain doc1, stronger effect = lower value",0.938 (inactive)
same,normalized growth,"locus YGL248W, strain PDE1, stronger effect = lower value",0.849 (active)
same,normalized growth,"locus YGL253W, strain hxk2, stronger effect = lower value",0.956 (inactive)
same,normalized growth,"locus YGR078C, strain PAC10, stronger effect = lower value",0.547 (active)
same,normalized growth,"locus YGR135W, strain pre9, stronger effect = lower value",0.826 (active)
same,normalized growth,"locus YGR252W, strain gcn5, stronger effect = lower value",0.746 (active)
same,normalized growth,"locus YHR013C, strain ard1, stronger effect = lower value",0.995 (inactive)
same,normalized growth,"locus YHR027C, strain rpn1, stronger effect = lower value",0.996 (inactive)
same,normalized growth,"locus YHR030C, strain SLT2, stronger effect = lower value",0.556 (active) and 0.951 (inactive)
same,normalized growth,"locus YHR079C, strain IRE1 (second series), stronger effect = lower value",0.935 (inactive)
same,normalized growth,"locus YHR079C, strain IRE1, stronger effect = lower value",0.941 (inactive)
same,normalized growth,"locus YHR094C, strain hxt1, stronger effect = lower value",0.949 (inactive)
same,normalized growth,"locus YHR129C, strain ARP1, stronger effect = lower value",0.864 (active)
same,normalized growth,"locus YHR142W, strain chs7, stronger effect = lower value",0.775 (active)
same,normalized growth,"locus YHR200W, strain rpn10, stronger effect = lower value",0.911 (active)
same,normalized growth,"locus YIL066C, strain RNR3, stronger effect = lower value",0.828 (active)
same,normalized growth,"locus YIL073C, strain SPO22, stronger effect = lower value",0.765 (inactive)
same,normalized growth,"locus YIL125W, strain kgd1, stronger effect = lower value",0.926 (active)
same,normalized growth,"locus YIR030C, strain dcg1, stronger effect = lower value",0.9 (active)
same,normalized growth,"locus YJL092W, strain hpr5, stronger effect = lower value",0.989 (inactive)
same,normalized growth,"locus YJL095W, strain BCK1 (second series), stronger effect = lower value",0.928 (inactive)
same,normalized growth,"locus YJL095W, strain BCK1, stronger effect = lower value",0.468 (active) and 0.942 (inactive)
same,normalized growth,"locus YJL115W, strain asf1, stronger effect = lower value",0.981 (inactive)
same,normalized growth,"locus YJL129C, strain trk1, stronger effect = lower value",0.65 (active)
same,normalized growth,"locus YJL134W, strain LCB3, stronger effect = lower value",0.982 (inactive)
same,normalized growth,"locus YJL154C, strain vps35, stronger effect = lower value",0.989 (inactive)
same,normalized growth,"locus YJL164C, strain tpk1, stronger effect = lower value",0.785 (active)
same,normalized growth,"locus YJL166W, strain qcr8, stronger effect = lower value",0.415 (active)
same,normalized growth,"locus YJL168C, strain set2, stronger effect = lower value",0.942 (inactive)
same,normalized growth,"locus YJL187C, strain SWE1 (second series), stronger effect = lower value",0.931 (inactive)
same,normalized growth,"locus YJL187C, strain SWE1, stronger effect = lower value",0.974 (inactive)
same,normalized growth,"locus YJR043C, strain POL32, stronger effect = lower value",0.79 (active)
